# High-throughput results from PubChem BioAssay.
# Only some compounds are listed: those with a hit (about 0.83% of all), similar ones and a draw of the others.
# S1P4 antag – S1P4 receptor antagonists, primary screen, cell-based; S1P4-expressing cells, antagonist mode, reporter read-out; inhibition, % at 4.98 µM; 0.26% of 220,000 active; Sphingosine 1-phosphate receptor 4 (Homo sapiens), O95977; in the data active = inhibition above about 29%;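 note: 0% = wells stimulated with agonist and 100% = vehicle wells without agonist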
# Pf gamet viab – late stage P. falciparum gametocyte viability inhibitors, primary screen, ATP luminescence, HTS; P. falciparum stage V gametocytes, 24 h; AID 743093, 2013; inhibition, % at 10.9 µM; 0.065% of 150,000 active;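 active = inhibition above the mean plus 3 SD of compounds within the control limits, set per campaign, cut at about 38% in these data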;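 note: 0% = DMSO wells and 100% = medium only without gametocytes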
# S1P4 agonist – S1P4 receptor agonists, primary screen, cell-based; Sphingosine 1-phosphate receptor 4 (Homo sapiens), O95977; S1P4-expressing cell line, agonist reporter assay; activation, % at 4.98 µM; 0.35% of 220,000 active; AID 1509, 2009; in the data active = activation above about 11%;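 note: 0% = DMSO vehicle and 100% = reference agonist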
# Hsp70 activator – Hsp70 transcriptional activators, primary screen, cell-based, HeLa, Hsp70 promoter luciferase, luminescence, 10 µM; 0.04% of 200,000 active; activation, % at 10 µM; HeLa Hsp70 promoter luciferase reporter; scaled: vehicle 0, proteasome-inhibitor control 100%; AID 1203, 2008;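 active = activation above the mean across all tested compounds plus 3 SD, cutoff set per campaign, cut at about 5.5% in these data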;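 note: 100% = MG132 at 30 µM as the positive control and 0% = DMSO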
# S1P3 antag-1 – S1P3 receptor antagonists, primary screen, cell-based; AID 485, 2006; 0.27% of 170,000 active; Sphingosine 1-phosphate receptor 3 (Homo sapiens), Q99500; inhibition, % at 4.98 µM; CHO S1P3 NFAT-BLA reporter, FRET fluorescence, antagonist mode;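 active = inhibition above the plate cutoff, the mean inhibition of test wells on that plate plus 3 SD, cut at about 28% in these data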;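 note: cells challenged with S1P at its EC80 of 0.8 µM; blue over green emission ratio from cleaved BLA substrate after 4 h stimulation; 0% = S1P-stimulated wells and 100% = unstimulated DMSO-only wells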
# Target sequence (Q99500 whole entry, looked up): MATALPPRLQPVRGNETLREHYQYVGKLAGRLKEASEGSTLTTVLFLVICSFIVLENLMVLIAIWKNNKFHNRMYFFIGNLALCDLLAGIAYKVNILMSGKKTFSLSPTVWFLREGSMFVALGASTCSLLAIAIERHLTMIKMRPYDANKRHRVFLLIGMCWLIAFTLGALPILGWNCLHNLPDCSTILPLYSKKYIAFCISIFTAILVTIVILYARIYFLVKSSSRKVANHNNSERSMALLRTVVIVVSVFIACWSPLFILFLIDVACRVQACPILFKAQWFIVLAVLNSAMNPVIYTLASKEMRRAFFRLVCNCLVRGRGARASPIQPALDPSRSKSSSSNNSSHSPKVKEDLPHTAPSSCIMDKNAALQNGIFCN
# S1P3 antag-2 – S1P3 receptor antagonists, retest, confirmation, cell-based; shares compounds with S1P3 antag-1; CHO S1P3 NFAT-BLA reporter, FRET, antagonist mode; inhibition, % at 4.98 µM; 30% of 240 active; AID 1429, 2008;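 active = inhibition above the hit threshold that was computed for the earlier primary screen, cut at about 30% in these data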;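 note: 0% = S1P-stimulated wells and 100% = unstimulated DMSO-only wells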
# * = called active by the depositor; · = no result given; ! = not active in a repeat.
SMILES,S1P4 antag,Pf gamet viab,S1P4 agonist,Hsp70 activator,S1P3 antag-1,others
CCOC(=O)C(C)Oc1cccc2c(=O)n(CC(=O)NCc3ccccc3)ccc12 (configuration not stated),18.7,-1.0,-0.2,·,37.4*,S1P3 antag-2=9.3
COc1ccc(N=Nc2nc(-c3ccccc3)c(-c3ccccc3)[nH]2)cc1,-13.2,19.9,0.7,-0.4,6.1,
Cc1ccc2c(C)c(C(=O)Nc3c(C)n(C)n(-c4ccccc4)c3=O)oc2c1,-19.9,·,0.9,-0.2,-17.5,
CCc1cc(/C(Cc2ccccn2)=N\Nc2ccccc2)c(O)cc1O,2.7,-19.0,-1.0,0.1,0.8,
COc1ccc(OC)c(Cc2nnc(CCC(=O)NC3C4CC5CC(C4)CC3C5)o2)c1 (configuration not stated),-11.0,-15.0,-0.6,-0.3,-20.9,
FC(F)(F)c1cccc(-c2nnc3ccc(C(F)(F)F)cn23)c1,-5.2,-13.9,0.6,0.1,93.1*,
COc1ccc(NC(=O)C2CC(=O)NC(Nc3cccc(C)c3)=N2)cc1 (configuration not stated),1.7,-7.8,-2.1,-0.4,-5.0,
COc1ccc(CC2(CO)CCN(Cc3ccncc3)CC2)cc1,-27.9,31.6,1.8,-0.1,-2.4,
CCOc1ccc(C2=CS/C(=C(\C#N)c3nnc4n3CCCCC4)N2CC)cc1,-5.3,·,15.1*,-0.1,·,
C(=N\NC1=Nc2cccc3cccc1c23)/c1ccccn1,-4.2,11.0,1.1,0.0,29.5*,S1P3 antag-2=18.8
CC[C@@H]1C=C(C)C[C@H](C)C[C@H](OC)[C@H]2O[C@@](O)(C(=O)C(=O)N3CCCC[C@H]3C(=O)O[C@H](/C(C)=C/[C@@H]3CC[C@@H](O)[C@H](OC)C3)[C@H](C)[C@@H](O)CC1=O)[C@H](C)C[C@@H]2OC,-3.7,·,-7.2,-0.5,89.1*,S1P3 antag-2=104.6*
CC(C)C(=O)NC(=S)Nc1ccc(S(=O)(=O)Nc2nccs2)cc1,-25.8,6.3,-0.6,-0.4,28.2*,S1P3 antag-2=-19.9
C=CCNC(=S)Nc1ccc(OC)c(S(=O)(=O)N2CCOCC2)c1,-7.2,11.0,-1.4,-0.3,-13.8,
CN=C(Nc1cc(C)nn1CCC#N)c1ccccc1,4.1,-10.5,0.4,-0.1,-17.6,
C=CCNC(=S)Nc1ccc(Cl)c(S(=O)(=O)N2CCOCC2)c1,-12.7,-13.0,1.3,-0.2,69.6*,S1P3 antag-2=-10.8
CCN1/C(=C/c2sc(-c3ccccc3C)c[n+]2C)Sc2ccccc21,-9.4,-0.6,1.4,0.3,35.5*,S1P3 antag-2=38.3*
C/C(=N/NC(=O)c1ccncc1)c1cc2ccc(O)cc2oc1=O,-67.7,-34.5,47.7*,-0.3,-30.9,
COc1ccc(NC(=S)NNC(=O)C2CC2c2ccc(C)cc2)cc1 (configuration not stated),-11.5,-2.2,-2.0,-0.2,32.7*,S1P3 antag-2=-15.5
S=C(NCCC1=CCCCC1)NCc1ccco1,-3.7,·,2.5,-0.1,0.4,
Cc1cccc(Cn2nc(C(C)(C)C)cc2C(=O)Nc2ccc(F)cc2)c1,3.7,4.9,0.5,·,36.5*,S1P3 antag-2=52.9*
Cc1cc2nc3n(c2cc1C)CCCN3,·,8.8,·,·,·,
CC(=O)NC(Cc1cccc(F)c1)C(=O)NC1CCN(C(=O)c2ccc(C)cc2)CC1 (configuration not stated),4.1,-23.2,-0.2,-0.1,-22.5,
COC(=O)C(C)(C)ONC(=O)Nc1ccccc1Br,-9.5,12.2,0.8,-0.2,7.5,
COc1cc(C2C(C(C)=O)=C(C)Nc3ncnn32)ccc1O (configuration not stated),-1.9,·,1.1,-0.1,·,
CSc1nc(C)nc(N/C=C(\C#N)S(=O)(=O)c2ccccc2Cl)n1,-2.4,5.4,1.6,·,0.2,
SMILES,S1P4 antag,Pf gamet viab,S1P4 agonist,Hsp70 activator,S1P3 antag-1,others
O=C(Nc1ccc(S(=O)(=O)NC2=NCCCCC2)cc1)C1COc2ccccc2O1 (configuration not stated),-15.8,2.2,0.0,·,-2.8,
CSc1nc(-c2ccc(F)cc2)cc(=O)[nH]1,6.0,8.5,-1.4,-0.4,-17.6,
CC1CCN(c2ccc3c(c2)S(=O)(=O)c2cccc(C(=O)NC4CCCCC4)c2C3=O)CC1,·,21.6,·,·,·,
COC(=O)C(C)(C)ONC(=O)Nc1ccccc1Cl,-1.1,-7.6,1.8,-0.1,39.0*,S1P3 antag-2=-8.5
CC1Cc2ccccc2N1C(=O)Cn1c(=O)oc2cc(S(=O)(=O)N3CCCCC3)ccc21 (configuration not stated),-4.1,·,-1.0,0.0,80.7*,
Cc1ccc(N=C2NC(=O)/C(=C/c3cccn3C)S2)cc1C,-0.9,0.3,1.2,·,4.5,
C=CCN1C(c2ccccc2)=CS/C1=C(\C#N)c1nnc2n1CCCCC2,-4.7,·,-0.4,-0.4,-26.1,
CCCc1nc2ccccc2c(C(=O)OC(C)C(=O)NCc2ccc3c(c2)OCO3)c1CC (configuration not stated),-23.2,·,-2.5,-0.2,30.7*,S1P3 antag-2=10.7
